Records with an inconclusive call do not appear. Active and inactive are the calls of the source. How the source made its calls: active means hit-call score of the fitted dose curve at least 0.9, where 1 is the maximum; inconclusive means response in the unintended direction; inactive means score below 0.9.
Each compound was assayed against human Lymphocyte-cell Factor Kinase (Lck), LCK (gene 3932) (UniProt P06239) (assay: NVS_ENZ_hLck: NovaScreen (NVS) Enzymatic Assay for human Lymphocyte-cell Factor Kinase (Lck)).
human Lymphocyte-cell Factor Kinase (Lck), LCK (gene 3932), sequence (P06239 whole entry, looked up): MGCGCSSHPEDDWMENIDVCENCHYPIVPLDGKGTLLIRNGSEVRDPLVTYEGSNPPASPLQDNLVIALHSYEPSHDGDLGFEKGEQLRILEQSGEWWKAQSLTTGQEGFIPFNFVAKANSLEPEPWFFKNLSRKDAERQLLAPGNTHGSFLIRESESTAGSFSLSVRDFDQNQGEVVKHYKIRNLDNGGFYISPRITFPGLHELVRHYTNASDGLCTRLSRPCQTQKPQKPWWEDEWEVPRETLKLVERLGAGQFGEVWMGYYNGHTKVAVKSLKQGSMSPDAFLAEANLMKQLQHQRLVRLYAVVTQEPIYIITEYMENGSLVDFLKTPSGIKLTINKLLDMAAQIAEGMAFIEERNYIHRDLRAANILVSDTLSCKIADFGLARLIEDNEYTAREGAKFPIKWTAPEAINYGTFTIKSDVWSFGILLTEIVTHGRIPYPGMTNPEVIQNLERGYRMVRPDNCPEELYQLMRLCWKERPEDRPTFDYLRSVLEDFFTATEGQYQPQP
Procedure: NVS_ENZ_hLck is a biochemical, single-readout assay that uses extracted gene-proteins in a cell-free assay. Measurements were taken 1 hour after chemical dosing in a 384-well plate.NVS_ENZ_hLck is one of one assay component(s) measured or calculated from the NVS_ENZ_hLck assay. It is designed to make measurements of enzyme activity, a form of enzyme reporter, as detected with fluorescence intensity signals by Fluorescence and electrophoretic mobility shift technology.Data from the assay component NVS_ENZ_hLck was analyzed into 1 assay endpoint. This assay endpoint, NVS_ENZ_hLck, was analyzed in the positive analysis fitting direction relative to DMSO as the negative control and baseline of activity. Using a type of enzyme reporter, loss-of-signal activity can be used to understand changes in the enzymatic activity as they relate to the gene LCK. Furthermore, this assay endpoint can be referred to as a primary readout, because this assay has produced […] where this one serves a enzymatic activity function. To generalize the intended target to other relatable targets, this assay endpoint is annotated to the kinase intended target family, where the subfamily is non-receptor tyrosine kinase.
Binding assays used specific radioligands (tritiated, iodinated) with non-radioactive competitive displacement ligands in agonist or antagonist protocols (as indicated) and various reference compounds and inhibitors to titrate specific binding to receptors and transporters. Most enzyme assays (CYPs, kinases, phosphatases, proteases, HDACs) used recombinant protein and specific substrates (fluorescence mostly, some colorimetric and radioactive) and inhibitors, followed by a biochemical separation of substrate and product. All assays for the biochemical HTS were initially run in duplicate at a single concentration (10 uM for CYP450 assays and 25 uM for all others). Assay-chemical combinations meeting a pre-defined threshold (e.g., 30% inhibition and other criteria defined below) were then run in singleton concentration-response format with maximum concentration of 20 uM for CYPs and 50 uM for all others. Each assay was run with positive and negative controls, and concurrent controls on every plate. The follow-up (secondary) screen tested active chemical-pairs in concentration series, as well as a few additional assays not tested in the primary screen, some selected negative inactives, and several cases re-run in the concentration series for confirmatory purposes.
For `CNC(=S)S`, the outcome was “inactive”.
In the case of `O=C(O)C(F)(F)C(F)(F)C(F)(F)C(F)(F)C(F)(F)C(F)(F)C(F)(F)F`, the outcome was “inactive”.
For `S=C1NCCN1`, the outcome was “inactive”.
With `CC[C@H](C)[C@H]1O[C@]2(C=C[C@@H]1C)C[C@@H]1C[C@@H](C/C=C(\C)[C@@H](O[C@H]3C[C@H](OC)[C@@H](O[C@H]4C[C@H](OC)[C@@H](NC)[C@H](C)O4)[C@H](C)O3)[C@@H](C)/C=C/C=C3\CO[C@@H]4[C@H](O)C(C)=C[C@@H](C(=O)O1)[C@]34O)O2` the AC50 was 36 µM (active).
`C=CCC1=C(C)[C@@H](OC(=O)[C@@H]2[C@@H](C=C(C)C)C2(C)C)CC1=O` was tested, and the outcome was “inactive”.
With `Cc1cnc(C2=NC(C)(C(C)C)C(=O)N2)c(C(=O)O)c1` (stereo not drawn) the outcome was “inactive”.
`O=S(=O)(O)C(F)(F)C(F)(F)C(F)(F)C(F)(F)C(F)(F)C(F)(F)C(F)(F)C(F)(F)F` was tested, and the AC50 was 43.9 µM (active).
In the case of `O=C(Nc1ccccc1)Nc1cnns1`, the outcome was “inactive”.

Reference: PubChem BioAssay AID2283170 (EPA ToxCast)
